HCV inhibitor = blocks hepatitis C virus | Huh7.5.1 HCVcc-Cre infection, luciferase reporter, 44 h | Potency, µM (titrated, usually from 41.8 µM), inactives show at the highest dose activity change, negative = inhibition, most hits filed as inhibitors | hit rate 3.4% among 340,000; active = well fitted inhibition curve with a large enough effect; inconclusive = small, poorly fitted or top-dose-only effect, or another doubt; inactive = no such curve, though single readings can be large or run the other way
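Cells seeded at 1,000/well and cultured 4 h, then compounds added followed by HCVcc-Cre virus (~0.5 moi). After 44 h further culture, luciferase substrate was added, plates held 15 min at room temperature, and luminescence read for 15 sec.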
VACV mCherry inh = vaccinia inhibition (mCherry reporter) | hit rate 0.63% among 310,000 | Vaccinia virus mCherry reporter infection, fluorescence | Potency, µM (top dose mostly 36.5 µM), inactives show at the top dose activity change, negative = inhibition, actives largely listed as inhibitors; calls by dose curve; tested in A549 cells; note: nearly all actives have a fitted effect of over 35% in size
Vaccinia Venus = inhibitors of vaccinia virus (Venus reporter); Vaccinia virus Venus reporter expression, fluorescence; Potency, µM (top dose mostly 36.5 µM), without a hit: top-dose activity change, negative = inhibition, actives largely listed as inhibitors; hit rate 0.46% among 330,000; AID 720580; calls by dose curve; tested in A549 cells; note: nearly all actives have a fitted effect of over 30% in size
* hit, by the source's call; i = inactive; ? = inconclusive; · = no result shown; ! = not confirmed by another sample; [ ] = remark or other dose. Rows were chosen to be rich in hits. Some 3.3% of all compounds tested hit in one or more screens of this group. % is set by controls: 0 for no effect and ±100 for the full control effect; potency is the fitted concentration of half-maximal effect.

SMILES	HCV inhibitor	VACV mCherry inh	Vaccinia Venus
COc1ccc(CCNC(=O)Cc2ccccc2)cc1OC	3%	i	-15%
C[N+](C)(CCCCCI)c1ccc(/C=C/c2nc3ccccc3s2)cc1	·	474%	i
CC(C)(C)c1ccc(OCCCC(=O)NNC(=O)c2ccccc2O)cc1	?	14µM*	?
COc1cc(CNC(=O)c2cccc(COc3ccc(Cl)cc3)c2)cc(OC)c1	7.9µM*	?	-29%
CC(C)(C)c1ccc(C(=O)N2CCC3(CC2)CC3C(=O)NCCc2ccccn2)cc1 (stereo not drawn)	·	-15%	-8%
COc1ccc(NC(=O)c2ccccc2SC)cc1	19%	i	-13%
C/C(=N\Nc1ccccn1)c1ccc(C#N)cc1	-22%	-5%	-1%
O=C(NCc1ccc2c(c1)OCO2)C(=O)NCC1OCCN1S(=O)(=O)c1ccc(Cl)cc1 (stereo not drawn)	·	-11%	-27%
COc1c(C(=O)Nc2nccs2)ccc2ccccc12	-5%	·	·
CCCCc1nc2cc(C(=O)NCc3nccn3CC)ccc2o1	-20%	·	·
O=C(NCCc1nnc2n1CCN(CC1CC=CCC1)CC2)c1ccc(F)cc1 (stereo not drawn)	·	i	-14%
O=C(Nc1nc2ccc(Cl)cc2s1)C1CCCO1 (stereo not drawn)	-24%	·	-21%
Cc1ccc2c(c1)nnn2C1CCN(S(=O)(=O)c2ccc(C(=O)O)cc2)CC1	34%	8%	5%
O=C(N/N=C(\c1ccccc1)c1cccnc1)c1cccc(F)c1	?	3.2µM*	?
CCOc1ccc(C(=O)NC(=S)Nc2ncccc2C)cc1[N+](=O)[O-]	?	-11%	-11%
COCCN1CCN(C(=O)c2cnn(-c3nccc(-c4ccco4)n3)c2C2CC2)CC1	·	2%	4%
Cc1ncc2c(c1CNC(=O)/C=C/c1cccs1)CCN(C(=O)C1CC(=O)OC13CCCCC3)C2 (stereo not drawn)	·	-13%	9%
Cc1cccc(N2C(=NC(=O)c3ccccc3)SC3CS(=O)(=O)CC32)c1 (stereo not drawn)	2%	-11%	-2%
COc1cccc(Nc2nc(-c3sc(C)nc3C)cs2)c1	5µM*	·	·
COc1ccc(CNC(=O)c2cccc(S(=O)(=O)N3CCCCC3)c2)cc1OC	6.3µM*	·	·
COc1ccc(CCNC(=O)C2=CCN(S(=O)(=O)c3ccc(F)cc3)CC2)cc1OC	-2%	·	·
Cn1c(=S)oc2ccccc21	11%	i[7.34 µM]	4%[7.34 µM]
O=C(Nc1ccc(N2CCCCC2)c(S(=O)(=O)Nc2ccccc2Cl)c1)c1cccnc1	13µM*	-1%	-7%
CCNC(=S)N1CCN(c2ccc([N+](=O)[O-])cc2)CC1	-3%	i	-4%
Cn1c(=O)cc(N2CCc3ccccc32)[nH]c1=O	-7%	-30%	-10%
SMILES	HCV inhibitor	VACV mCherry inh	Vaccinia Venus
CC(C)(CNC(=O)c1cnn(-c2ncc3c(n2)-c2ccccc2CCC3)c1C1CC1)N1CCOCC1	·	-17%	-7%
CCCCn1c(N)c(N(Cc2ccccc2OC)C(=O)c2c(CC)noc2C)c(=O)[nH]c1=O	16%	-13%	-11%
Cc1ccc(S(=O)(=O)N2CCCCC2)cc1C(=O)OCC(=O)N1c2ccccc2NC(=O)C1(C)C	11µM*	-12%	-2%
Cc1sc2nc(CSC(C)C(=O)N3CCOCC3)[nH]c(=O)c2c1C (stereo not drawn)	2%	·	·
CCn1cc(CN2CCC(C(=O)Nc3cccc(-c4cccc(OC)c4)c3)CC2)c(C)n1	1%	-6%	-12%
O=c1c2ccccc2nc(N/N=C/c2c(O)ccc3ccccc23)n1O	0.89µM*	·	?
CC(=O)N1CCN(c2ccnc3cc(Cl)ccc23)CC1	21%	i	-11%
Cc1ccc(C)c(N2CCN(C(=O)CN3C(=O)CSc4c3c(C)nn4-c3ccccc3)CC2)c1	·	-4%	-7%
COc1ccc(C2C(O)C(c3c[nH]c4ccccc34)=NN2C(=O)CCl)cc1 (stereo not drawn)	0.56µM*	?	?
C[n+]1c2n(c3ccccc31)N=C(c1cc(C(C)(C)C)c(O)c(C(C)(C)C)c1)CS2	?	?	10µM*
Cc1ccc(-c2nnc3ccc(SCC(=O)c4ccccc4)nn23)cc1	·	-25%	?
CCSc1nnc(NC(=O)c2cccc(OCc3c(C)noc3C)c2)s1	-22%	·	·
COc1ccc(C(=O)N2CCN(c3ccc([N+](=O)[O-])c(NCCc4ccc(OC)c(OC)c4)c3)CC2)cc1	1µM*	?	-21%
COc1ccccc1NC(=O)c1ccc2c(c1)OCO2	7%	-11%	4%
COc1ccc(-n2c(SCC#N)nc3ccccc3c2=O)cc1	3%	·	-28%
CCOC(=O)N1CCC(N(C(=O)Nc2ccc(Cl)c(Cl)c2)C(C)CC)CC1 (stereo not drawn)	10µM*!	-8%	-27%
CC[C@@H]1C(c2ccc(F)cc2)=NN(c2ccc(Br)cc2)[C@H]1C(=O)N1CCOC1=O	-1%[8.37 µM]	-6%	?
O=C(NCC1Cc2cc(F)cc(-c3cccnc3)c2O1)c1cnn(-c2ccccc2)c1 (stereo not drawn)	·	17%	17%
CCOc1ccccc1NC(=O)C(c1ccccc1)N1Cc2ccccc2C1=O (stereo not drawn)	·	i	-6%
COc1ccc(CN(Cc2ccccc2)C(=O)CN2CCN(C)CC2)cc1COc1ccc(NC(C)=O)cc1	·	-3%	-19%
CCc1ccc(-c2nc(CN3CCC(C(=O)N4CCN(c5ccccc5)CC4)CC3)c(C)o2)cc1	?	-28%	-18%
COc1ccccc1CCNC(=O)C(=O)NCC1OCCCN1S(=O)(=O)c1ccc(F)cc1C (stereo not drawn)	10µM*	-10%	16%
Cc1nc(Nc2ccc(Cl)c(Cl)c2)sc1C(=O)Nc1ccccc1	8.9µM*	·	·
Cc1onc(-c2ccccc2)c1C(=O)Nc1ccc(S(=O)(=O)N2CCOCC2)cc1	?	i	-17%
CC1CN(C(=O)Nc2ccc(C(=O)NCc3ccccc3F)cc2)c2ccccc2S1 (stereo not drawn)	·	-7%	-8%
SMILES	HCV inhibitor	VACV mCherry inh	Vaccinia Venus
Cc1nnc(NCc2ccc(Cl)cc2)c2c1nnn2Cc1ccc(F)cc1	·	-22%	-20%
COc1ccc(C(=O)NCCc2csc(-c3ccc(Cl)cc3)n2)c(OC)c1	·	4%	-5%
OCC1(Cc2ccccc2)CCN(Cc2cnc(-c3ccc(Cl)cc3)nc2)CC1	10µM*	-22%	-11%
CC(Sc1nnc(NC2CC2)s1)C(=O)Nc1ccc(N2CCOCC2)cc1 (stereo not drawn)	-4%	i	-5%
C/C(=N/NC(=O)c1cnccn1)c1cccs1	16%	i	-16%
COc1ccc(CN2CCC(CNS(=O)(=O)c3cccc(C(F)(F)F)c3)CC2)cc1	11µM*	-19%	-8%
Cc1ccc(NC(=O)C2CCN(c3ncnc4sc(C)c(C)c34)CC2)cc1S(=O)(=O)N(C)C	10µM*	i	-19%
C=CCOc1c(Cl)cc(CNCCCN2CCOCC2)cc1OC	?	-3%	-6%
COc1ccc(/C=N/OCC(=O)NC(c2ccccc2)c2ccccc2)cc1OC	4µM*	?	?
CCN(CC)c1nc(-c2ccccc2)nc2ccccc12	11µM*	-7%	-17%
Cc1cc(C)n2nc(C(=O)OCC(=O)N(C)CC(=O)Nc3ccccc3Cl)nc2n1	0%[8.37 µM]	-12%	-1%
O=C(O)COc1ccccc1/C=N/NC(=O)CSc1nnc(SCc2ccc(Cl)cc2)s1	2%	·	·
CN(C(=O)COC(=O)c1ccc(C(C)(C)C)cc1)C1CCS(=O)(=O)C1 (stereo not drawn)	20%	-14%	-13%

High-throughput results as filed in PubChem.
